The supplement of paper PMC10515830

How the values were obtained:
Conditions in all cases: 10 µM; exposure time 6 h
[1] = tested on: Danio rerio larvae (5 dpf); assay: difference in excitability vs DMSO (percentage points); higher = more excitable than DMSO
How it was run: (§1)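 Library compounds were tested at 10 µM final in 100 µL egg water on wild-type 5 dpf zebrafish larvae in 96-well plates for 6 h, with 48 larvae per compound. After 3 h, plates at 28.5 ℃ were imaged every 6 s during a 3-h run of moving lines and 100 ms, 400Hz tones. Behaviours were quantified by Z-LaP Tracker and reported as the compound mean less the vehicle control mean, in percentage points.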

[2] = tested on: Danio rerio larvae (5 dpf); assay: difference in startle response vs DMSO (percentage points); higher = stronger startle than DMSO
How it was run: as §1

[3] = tested on: Danio rerio larvae (5 dpf); assay: difference in activity during first hour vs DMSO (percentage points); higher = more activity than DMSO
How it was run: as §1

[4] = tested on: Danio rerio larvae (5 dpf); assay: difference in habituation to acoustic stimuli vs DMSO (percentage points); higher = more habituation than DMSO
How it was run: as §1

[5] = tested on: Danio rerio larvae (5 dpf); assay: difference in combined optomotor response to red, green and blue moving lines vs DMSO (percentage points); higher = stronger optomotor response than DMSO
How it was run: as §1

Row | Compound | difference in excitability [1] | difference in startle response [2] | difference in activity during first hour [3] | difference in habituation to acoustic stimuli [4] | difference [5]
1 | CCOCCn1c(N2CCCN(C)CC2)nc2ccccc21 [Emedastine (fumarate)] | 5.25 | 8.02 | 5.05 | 0.658 | -3.97
2 | COc1cc(Cc2cnc(N)nc2N)cc(OC)c1OC [Trimethoprim] | 2.02 | 3.93 | 12.5 | -7.9 | 12.7
3 | Cc1cc(/C=C/C#N)cc(C)c1Nc1ccnc(Nc2ccc(C#N)cc2)n1 [Rilpivirine] | 9.16 | -10.5 | -18.2 | -9.2 | -12.5
